Assay outcomes (PubChem)
Compounds with a hit are over-represented: about 7.5% of the library has one in this group of screens.
SMN2 splice enh: enhancers of SMN2 splice variant expression | HEK293 SMN2-luciferase splicing reporter, luminescence, 30-36 h | Potency, µM (highest dose often 46.1 µM), for the others: at the top dose activity change, positive = activation, most hits filed as activators | 2.8% of 210,000 active | AID 1458; note: % of control where 0% means no effect; nearly all actives have a fitted effect of over 55% in size
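HEK293 cells carry an SMN2 minigene-luciferase reporter in which exon 7 inclusion puts luciferase in frame. Cells were seeded at 2000 cells/well, attached for 10-12 hours, then exposed to compounds for 30-36 hours at 37C before ONE-Glo luminescence.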
FLuc modulator: firefly luciferase modulation, counter-screen for miR-21 project | 6.9% of 360,000 active | Potency, µM (highest dose often 57.5 µM), without a hit: at the highest dose activity change, negative = inhibition, actives largely listed as inhibitors | purified FLuc, Km substrates, luminescence inhibition | P08659 | AID 588342;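 note: plate controls were vehicle for no effect and reference inhibitor for full effect; nearly all actives have a fitted effect of over 55% in size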
Target sequence (P08659 whole entry, looked up): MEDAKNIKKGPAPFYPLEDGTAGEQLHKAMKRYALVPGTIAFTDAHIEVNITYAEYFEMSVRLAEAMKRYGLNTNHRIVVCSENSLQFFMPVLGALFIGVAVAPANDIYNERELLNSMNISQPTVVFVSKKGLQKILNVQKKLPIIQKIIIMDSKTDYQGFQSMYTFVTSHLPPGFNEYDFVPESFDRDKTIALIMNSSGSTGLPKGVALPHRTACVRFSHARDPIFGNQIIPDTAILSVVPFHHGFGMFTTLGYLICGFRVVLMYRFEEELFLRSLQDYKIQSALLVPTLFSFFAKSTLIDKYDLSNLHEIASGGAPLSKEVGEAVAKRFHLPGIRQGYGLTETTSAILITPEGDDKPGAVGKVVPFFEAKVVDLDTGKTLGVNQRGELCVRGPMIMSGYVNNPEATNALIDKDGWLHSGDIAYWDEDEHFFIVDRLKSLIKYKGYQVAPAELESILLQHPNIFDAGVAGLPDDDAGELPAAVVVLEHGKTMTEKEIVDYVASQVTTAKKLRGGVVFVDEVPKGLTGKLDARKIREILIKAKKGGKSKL
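Biochemical qHTS of compounds, final roughly 60 µM downward over six points, against 10 nM purified firefly luciferase using Km concentrations of substrates (10 uM D-luciferin, 10 uM ATP) in Tris acetate pH 7.5 buffer; luminescence output.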
Luc counter: blocks Kinase-Glo luciferase, a counter-screen artifact; Q27757; Kinase-Glo luciferase, ATP luminescence, 8 min; Potency, µM (doses to about 38.3 µM), without a hit: at the top dose activity change, negative = inhibition, actives largely listed as inhibitors; 0.28% of 200,000 active; AID 1379; note: % is set by controls: 0 for no effect and ±100 for the full control effect; nearly all actives have a fitted effect of over 60% in size
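Compounds were added to a substrate mix at pH 7.2 (50 mM imidazole, 10 uM ATP, within the enzyme's linear range), followed by Kinase-Glo detection reagent; luminescence was measured after 8 minutes at ambient temperature.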
ELG1 genotox: inducers of genotoxicity in HEK293T ELG1-luciferase cells; HEK293T ELG1-luciferase reporter, luminescence, 16 h; Potency, µM (titrated, usually from 46 µM), for the others: at the top dose activity change, positive = activation, most hits filed as activators; 1.3% of 330,000 active; AID 504466; note: % of control where 0% means no effect; nearly all actives have a fitted effect of over 60% in size
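HEK293T cells expressing luciferase-tagged ELG1 were exposed to compound or DMSO vehicle for 16 hr at 37 °C and 5% CO2. Luciferase activity was then measured with ONE-Glo after 30 min at room temperature.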
Rab9 prom act: activators of Rab9 promoter; 2.8% of 320,000 active; Huh7 Rab9 promoter-luciferase reporter, luminescence, 24 h; Potency, µM (series often up to 9.22 µM), for the others: top-dose activation, negative = inhibition, most hits filed as activators; note: % of control where 0% means no effect; nearly all actives have a fitted effect of over 60% in size
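Promoter activation is measured as luciferase luminescence in Huh7 cells stably transfected with a Rab9 promoter–luciferase construct, following 24 h compound exposure at 37 °C and 10 min reagent incubation at ambient temperature.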
NPC1 promoter act: NPC1 promoter activation; Potency, µM (doses to about 9.22 µM), for inactives: top-dose activation, hits mostly activators; Huh7 NPC1 promoter luciferase reporter, 24 h; 2.4% of 320,000 active; note: % of control where 0% means no effect; nearly all actives have a fitted effect of over 60% in size
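Luciferase expression driven by the NPC1 promoter was measured in stably transfected Huh7 cells after a 24 h compound incubation, using a luciferase reagent and a luminescence read.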
* marks the source's active call; other numbers are inactive results; ? = inconclusive; nt = no result shown; [ ] = another dose, or the depositor's remark. Calls come from the whole dose curve; as a rule, active = well fitted curve in the direction sought with a large enough effect; inconclusive = small, poorly fitted or top-dose-only effect, or another doubt; inactive = no such curve, though single readings can be large; an effect the other way counts as inactive or inconclusive. Potency is the fitted concentration of half-maximal effect.

SMILES | SMN2 splice enh | FLuc modulator | Luc counter | ELG1 genotox | Rab9 prom act | NPC1 promoter act
CC(C)C(NC(=O)c1ccc(Cl)cc1Cl)C(=O)NCCc1ccccn1 (stereo not given) | nt | 2% | nt | 1% | 1% | 1%
COc1ccccc1[C@]1(C)ON(c2ccccc2C(F)(F)F)C1=O | nt | 4% | nt | -3% | 2% | -12%
O=C(NCc1ccccc1Cl)C1CCCN(c2nc3ccsc3c(=O)s2)C1 (stereo not given) | -2% | -2% | -5% | 9% | -7% | -4%
COC(=O)CSc1ncccc1-c1nc2ccccc2[nH]1 | 11% | 13µM* | -3% | ? | -1% | 15%
Nc1nc(-c2ccc(NC(=O)c3ccco3)cc2)cs1 | nt | 0.67µM* | nt | ? | 0.79µM* | 0.71µM*
O=C(COc1ccccc1F)OCC(=O)N1CCc2ccccc21 | nt | ? | nt | -1% | ? | 2%
COc1ccc(-c2cc(CCCC(=O)NCCc3ccccc3)no2)cc1 | nt | 7.6µM* | nt | 6% | ? | ?
Oc1ccc(Nc2ncnc3ccccc23)cc1 | nt | ? | nt | 9% | 4% | -1%
O=C1NN(c2ccccc2)C(=O)/C1=C\c1ccc2c(c1)OCO2 | nt | 5.4µM* | nt | -2% | 5% | -1%
O=C1c2sc3nc4n(c(=O)c3c2CCC1Br)CCCCC4 (stereo not given) | -4% | 19µM* | -6% | ? | ? | 29%
Cc1ccc(NC(=O)C2CCCN(S(=O)(=O)c3c(C)nn(C)c3C)C2)c(C)c1 (stereo not given) | -10% | -3% | nt | nt | nt | nt
Clc1ccc(-c2cn3c(n2)-c2ccccc2C3)cc1Cl | 1µM* | 0.85µM* | ? | ? | 2.5µM* | 3.5µM*
Nc1nccc(/C=C/c2ccc(Cl)cc2)n1 | nt | 6µM* | nt | ? | 2.2µM* | 1.8µM*
CCC(=O)Nc1ccc2c(c1)C(=O)N(C)C2=O | 2% | 1% | 1% | -7% | 18% | -3%
O=C(O)c1cc(-c2ccco2)nc2ccccc12 | 9% | 21µM* | -8% | 4% | 6% | 14%
CCc1ccc(N=C2N=C(N)c3ccccc32)cc1 | ? | 2.7µM* | 11% | ? | 29% | -3%
Cc1ccc(C)c(C(=O)COC(=O)CCCC(=O)Nc2cc(C(F)(F)F)ccc2Cl)c1 | -10% | 4.8µM* | -1% | -1% | 0% | -2%
COc1ccc(NC(=O)C2=Cc3ccccc3OC2)cc1 | 7.9µM* | 1.5µM* | -2% | 0.52µM* | 0.56µM* | 0.4µM*
O=C(NCCn1ccc2ccccc21)c1ccc(Cl)cc1 | 13µM* | 21µM* | nt | nt | nt | nt
COc1ccc(-n2nc(C(=O)Nc3ccccn3)c3c4ccccc4n(C)c3c2=O)cc1 | -2% | -2% | nt | nt | nt | nt
COC(=O)[C@@H]1C[C@H]1[C@@H](NS(=O)(=O)c1ccc(-c2ccccc2)cc1)c1ccccc1 | -57% | nt | 0% | nt | nt | nt
O=C(Nc1nc(=O)c2ccccc2s1)c1ccc(F)cc1 | 14µM* | 2.1µM* | -3% | ? | 3.2µM* | ?
O=C(c1cc(COc2c(F)cccc2F)on1)N1CCC(c2ccncc2)CC1 | nt | -3% | 1% | -7% | -31% | -32%
CCOC(=O)C1CCN(C(=O)c2ccc(C)o2)CC1 | nt | nt | nt | 3% | nt | nt
CCN(Cc1ccncc1)C(=O)c1cc(COc2c(F)cccc2F)on1 | nt | 0% | nt | -5% | -3% | 0%
SMILES | SMN2 splice enh | FLuc modulator | Luc counter | ELG1 genotox | Rab9 prom act | NPC1 promoter act
Cc1nc2ccc(NS(=O)(=O)c3ccc4c(c3)OCCO4)cc2s1 | -106% | 4% | 2% | 3% | -27% | -19%
COc1cc(/C=N/NC(=O)c2cccc(C(=O)N/N=C/c3ccc(O)c(OC)c3)n2)ccc1O | nt | 0.85µM* | nt | 0% | -5%[1.84 µM] | -7%
S=C(Nc1cccc2ccccc12)NC1CCCCC1 | ? | 19µM* | -1% | ? | ? | 19%
COc1cccc(/C=C2/C(=O)NN(c3ccccc3)C2=O)c1 | nt | 24µM* | nt | -1% | 0% | -2%
O=C(CSc1cccc2cccc(Cl)c12)NC1=NCCS1 | 7% | ? | 5% | 0% | -9% | 0%
O=C(CSc1nc(O)c(C2CCCCC2)c(=O)[nH]1)NCC1CCCO1 (stereo not given) | 2% | 15µM* | 2% | 2% | 10% | -3%
Cc1ccc(C2CC(=O)N(Cc3ccccc3F)c3c2c(C)nn3-c2nc(C)cc(C)n2)cc1 (stereo not given) | nt | -3% | nt | nt | nt | nt
CCOc1ccc2nc(SCC)[nH]c2c1 | 4% | 19µM* | -6% | 16% | ? | ?
Cc1ccc(NC(=O)c2c(O)c3ccccc3n(C)c2=O)nc1 | ? | ? | -3% | 15% | 12% | 3.5µM*
CCCCOC(=O)Nc1nnc(C(C)C)s1 | ? | ? | 0% | ? | 2.2µM* | 2.8µM*
Cn1c(C(=O)OC(C(=O)NCc2ccco2)c2ccncc2)cc2sccc21 (stereo not given) | -9% | -1% | 0% | -4% | 10% | -1%
COc1ccc(OC)c(NC(=O)Cn2c(=O)cc(C)c3c(C)nn(-c4cccc(Cl)c4C)c32)c1 | nt | -5% | nt | nt | nt | nt
CC(=O)Nc1ccc(N2C(=O)c3cccc4c(O)ccc(c34)C2=O)cc1 | nt | ? | nt | 0% | 1% | 0%
CCC(=O)N(CC)C1=C(O)c2ccccc2C(=O)C1=O | -17% | ? | 4% | 0% | -1% | -1%
Cc1ccc(C)c(NC(=O)CSc2ncc(S(=O)(=O)c3ccc(C)c(Cl)c3)c(=O)[nH]2)c1 | nt | 11µM* | nt | nt | nt | nt
CC1CCCC2(C1)NC(=S)c1c(sc3c1CCCC3)N2 (stereo not given) | -21% | 24µM* | 1% | 29% | -5% | -4%
Cn1c(-c2ccc(Br)o2)nc2ccccc21 | 13µM* | 2.4µM* | 10µM* | ? | 1.4µM* | 1.4µM*
Cc1ccc2nc(-c3ccc(NC(=O)CCN4C(=O)c5ccccc5C4=O)cc3)sc2c1 | 0.32µM* | 1.5µM* | -4% | 1µM* | 0.25µM* | 0.4µM*
Cc1nn2c(-c3ccccc3)nnc2c2ccccc12 | 5.6µM* | 19µM* | -7% | ? | ? | ?
Cc1cc(Cn2cnc3c2C[C@@H](C(=O)O)N(C(=O)C(c2ccccc2)c2ccccc2)C3)ccc1N | nt | nt | nt | nt | -2%[46.1 µM] | 0%[46.1 µM]
CCN1CCN(c2ncnc3c2cnn3-c2cc(Cl)ccc2C)CC1 | nt | -1% | nt | nt | nt | nt
O=C(Nc1ccccc1F)NC1CCCCCCC1 | nt | 12µM* | nt | ? | 4µM* | ?
Cc1cc(/C=N/NC(=O)COc2cccc3cccnc23)c(C)n1-c1ccc(O)cc1 | ? | 3.4µM* | -1% | 5% | 30% | 20%
O=C(COc1ccccc1)NCC(=O)NC1=NCCS1 | -3% | -7% | -1% | 3% | -2% | 12%
